# Test results from the supplement of paper PMC10338343.
# ± gives the standard deviation. In all, about 8,200 sequences were measured (“pre-steady-state target cleavage rate”: median about 0.024, highest 2% from about 1.3 on). The sample as a whole holds a higher share of the highest values than the screen did.
# Test system: MIWI (PIWIL1) piRISC loaded with L1MC piRNA (30 nt)
# Assay: pre-steady-state target cleavage rate (min^-1); MIWI and MILI are mouse PIWI proteins and EfPiwi is from a freshwater sponge; tags in brackets are library labels; higher = faster piRNA-guided slicing of the target
# Details: guide: L1MC piRNA 5'p-UAACUAAAUACUAUGCAAGCUGUAGGUCCU
# How it was run: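 With or without 500 nM GTSF1 partner protein, 1 nM active affinity-purified piRISC carrying one synthetic guide was mixed with 0.1 nM transcribed, DNA-blocked target RNA library in HEPES–potassium acetate buffer at 33 °C for 0–8 or 0–960 min. Uncleaved targets were sequenced and normalised to depth and to weakly complementary targets, three trials were pooled, and k3 was capped at 0.0001 min^-1. The pre-steady-state cleavage rate came from a burst-and-steady-state fit.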
# [1] = auxiliary factor: 500 nM mouse GTSF1
# [2] = auxiliary factor: none (no GTSF1)
Sequence,pre-steady-state target cleavage rate [1],pre-steady-state target cleavage rate [2]
UCGACCUACAGCUUGCAUAGUAUUUAGUUC [g2:g28:cont:t1C],1.22 ± 0.045,0.0714 ± 0.013
AGGACCUACAGCUUGGAUAGUAUUUUGUUA,1.05 ± 0.077,0.0416 ± 0.0083
UCGACCUACAGCUUGCAUAUUAUUUAGUUA,1.5 ± 0.072,0.0515 ± 0.013
UCCUGCUUACAGCUUGCAUAGUAUUUAGUUA,1.48 ± 0.13,0.0826 ± 0.02
UCCUGGAACAGCUACCAUAGUAUUUAGUAA,0.0979 ± 0.017,
UCGACCUCCAGCUUGCAUAGUAUUUAGUUA,1.17 ± 0.06,0.0635 ± 0.0099
UCGACCUACAGCUUGGAUAGUAUUUACAAA,0.179 ± 0.036,
UCCUGGUACAGCAUGCAUAGUAUUUAGUAA,0.377 ± 0.04,0.00875 ± 0.0024
UGGACAUACAGCUUGCAUAGUAUUUAGUUA,1.23 ± 0.05,0.0916 ± 0.014
UCGACCUACAGCUUGCAAAGUAUUUAGUUA,1.47 ± 0.056,0.0377 ± 0.0085
UCCUGGAUGUCCUUGGAUAGUAUUUUGUUA,0.0668 ± 0.017,
UCCACCUACACGUUGCAUAGUAUUUUCAAA,0.22 ± 0.036,
UGGACCUACAGCAUUGCAUAGUAUUUAGUUA,1.27 ± 0.11,0.0665 ± 0.014
UCCUCCUACAGCUUGCAUAGUAUUUAGUUA [g2:g26:cont:t1A],1.32 ± 0.052,0.0816 ± 0.015
UCCACCUACAGCUUGCAUAGAAUUUACAAA,0.308 ± 0.054,
UCCUGGUUACAGCUUGCAUAGUAUUUAGUUA,1.01 ± 0.048,0.0561 ± 0.011
UGGACCUACAGCUCUGCAUAGUAUUUAGUUA,1.56 ± 0.11,0.0566 ± 0.014
UGGACCUACACCUUGGAUAGUAUUUAGUUA,0.815 ± 0.069,0.0418 ± 0.0063
UCCUCCUACCGCUUGCAUAGUAUUUAGUUA,1.34 ± 0.062,0.0565 ± 0.0099
UCGACCUACGAGCUUGCAUAGUAUUUAGUUA,0.737 ± 0.077,0.0529 ± 0.011
UGGACCAACAGCAUGCAUAGUAUUUAGUUA,1.24 ± 0.046,0.0449 ± 0.01

Sequence,pre-steady-state target cleavage rate [1],pre-steady-state target cleavage rate [2]
UCCUGGUUCAGGUUGCAUAGUAUUUAGUUA,0.711 ± 0.051,0.0138 ± 0.0041
UCCUGGAUGUGCUUGCAUAGUAUUUAUUA,0.0179 ± 0.0058,
UCCUGGAUCAGCUUGCAUCGUAUUUAGUUA,0.327 ± 0.02,0.032 ± 0.0077
UCCACCUACAGCUUGGAUAGUAUUUAGUAA,0.747 ± 0.054,0.0244 ± 0.0052
UGGACCUACAGCAAGCAUAGUAUUUAGAAA,0.271 ± 0.031,
UCGACCUACAGCUUGCAUAGUAUUUAGUUA [g2:g28:cont:t1A],1.56 ± 0.056,0.0936 ± 0.017
UCCUGGAUGUCCUUGCUUAGUAUUUAGUAA,0.00726 ± 0.004,
UCCUCCUUCAGCUUGCUUAGUAUUUAGUUA,1.31 ± 0.054,0.0243 ± 0.0053
AGGACCUACAGCUUGCAUAGUAUUUAGUA,0.795 ± 0.042,0.0502 ± 0.014
AGGACCUACUGCUUGCAUAGUAUUUAGUUA,1.21 ± 0.049,0.0777 ± 0.012
UCCUGGAUGUCCUUGCAUAGUAUAUUGUUA,0.00947 ± 0.0039,
UCGACGUUCAGCUUGCAUAGUAUUUAGUUA,1.3 ± 0.036,0.0748 ± 0.015
UGGACCUACAGCUUCAUAGUAUUUAGUUA,1.36 ± 0.077,0.0221 ± 0.0047
UCCUGGUACUGCAUGCAUAGUAUUUAGUUA,0.556 ± 0.045,0.00786 ± 0.0024
UCGACCUACAGCUUGCAUAUAUUUAGUUA,0.489 ± 0.044,
UCCUGGAACAGCUUGCAUAGUAUUAUCUUA,0.141 ± 0.028,0.00408 ± 0.0029
UCCUGGAUGUCGAACGUAAGUAUUUAAUUA,< 0.0001,
UCCUGGAUCAGCUUGCAUAGUAUUUAGUUC [g2:g22:cont:t1C],1.14 ± 0.052,0.0609 ± 0.012
UCCUCCUACAGCGUUGCAUAGUAUUUAGUUA,0.96 ± 0.057,0.0256 ± 0.0045
UCCUCCUACAGCUUCGAUAGUAUUUAGUAA,0.263 ± 0.031,
UCCACCUUCAGGUUGCAUAGUAUUUAGUUA,0.817 ± 0.1,0.0279 ± 0.0047

Sequence,pre-steady-state target cleavage rate [1],pre-steady-state target cleavage rate [2]
UGGACCUACAGCUUGCUAAGUAUUUAGUUA,0.2 ± 0.022,0.00384 ± 0.002
AGGACCUACUGCUUGCAUUGUAUUUAGUUA,0.892 ± 0.03,0.0384 ± 0.008
ACGACCUACAGCUUGCAUAGUAUUUAGUUA,1.56 ± 0.064,0.0997 ± 0.017
UGGACCUACAGCUUGCAGUAGUAUUUAGUUA,0.00477 ± 0.0038,
UCCUGCUACAGCUUGCUUAGUAUUUUCAAA,0.11 ± 0.028,
UCCUGGAACAGCUUGCAUAGUUUUUAGUAA,0.191 ± 0.025,0.0332 ± 0.01
UGGACCUACAGCUUGCAUAGUAUUUAGUA,0.885 ± 0.062,0.0273 ± 0.0069
UCCUGGUACAGCUUGCAUAGUAAAAAGUAA,0.109 ± 0.031,
AGGACGUACAGCUUGCAUAGUAUUUAGAAA,0.432 ± 0.06,0.0172 ± 0.0052
UGGAGCUACAGCUUGCAUAGUAUUUAGUUA,1.25 ± 0.045,0.0783 ± 0.012
AGGACCAACAGCUUGCAUAGUAUUUAGAAA,0.624 ± 0.071,0.033 ± 0.012
AGGACCUACAGCUUACAUAGUAUUUAGUUA,1.28 ± 0.064,0.0655 ± 0.011
UCCUCCAACAGCUUGCAAAGUAUUUAGUUA,1.16 ± 0.043,0.0397 ± 0.0099
UCCUGGAUGUCGAACCAUUGUAUAUAGUUA,< 0.0001,
UCCUGGAACAGCUUGCAUACAAUUUAGUUA,0.0117 ± 0.0047,
UCCUCCUGCAGCUUGCAUAGUAUUUAGUUA,1.1 ± 0.053,0.0513 ± 0.0088
AGGACCUACAGCUUGCAUAGUAUUAGUUA,0.385 ± 0.053,0.00372 ± 0.003
AGCUCCUACAGCUUGCAUAGUAUUUAGUAA,1.01 ± 0.069,0.0506 ± 0.011
UCGACCUACAGCAUGCAUAGUAUUUAGUAA,0.99 ± 0.072,0.0189 ± 0.0064
UCGACCUACAGCUUGCAUAGUAUUAGUUA,0.346 ± 0.053,
AGGACCUACAGCAUGGAUAGUAUUUAGUUA,1.57 ± 0.086,0.0502 ± 0.0089
